# Bioassay records: PubChem BioAssay, The Scripps Research Institute Molecular Screening Center
# CHO-K1 Ca antag: nonselective inhibitor or artifact in parental CHO-K1 cells | actives 0.6% (n = 360,000) | AID 602250 | inhibition, % at 3 µM | ATP-induced calcium, Fluo-8 fluorescence;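 active = inhibition above a per-plate cutoff, the plate's mean sample inhibition plus 3 SD, cut at about 24% in these data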;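 also: 0% = DMSO plus EC80 ATP and 100% = DMSO alone without ATP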
# M1 PAM: human CHRM1 positive allosteric modulation. actives 0.088% (n = 360,000). activation, % at 3 µM. P11229. CHO-K1 hM1, Fluo-8 calcium fluorescence, ACh EC20; 0% = ACh EC20, 100% = maximal ACh; in the data active = activation above about 19%, passing the limit was not always enough
# Target sequence (P11229 whole entry, looked up): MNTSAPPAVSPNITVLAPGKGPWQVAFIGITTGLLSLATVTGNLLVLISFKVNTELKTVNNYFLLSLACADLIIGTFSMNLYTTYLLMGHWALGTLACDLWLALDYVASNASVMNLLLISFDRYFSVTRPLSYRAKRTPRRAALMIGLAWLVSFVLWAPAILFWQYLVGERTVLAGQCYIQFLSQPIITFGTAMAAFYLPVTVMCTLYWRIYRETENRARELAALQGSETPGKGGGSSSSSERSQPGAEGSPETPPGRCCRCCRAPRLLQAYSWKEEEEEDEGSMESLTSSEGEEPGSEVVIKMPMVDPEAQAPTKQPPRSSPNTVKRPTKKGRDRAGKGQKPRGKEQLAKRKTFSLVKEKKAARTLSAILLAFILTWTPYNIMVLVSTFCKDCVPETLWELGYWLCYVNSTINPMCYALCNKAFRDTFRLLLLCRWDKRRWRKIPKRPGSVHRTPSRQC
# M1 PAM parental: counter-screen for M1 PAMs: effect in parental CHO-K1 cells; actives 0.02% (n = 360,000); activation, % at 3 µM; ATP EC20, Fluo-8 calcium fluorescence; 0% at ATP EC20, 100% at ATP max;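 active = activation above the run cutoff, the mean activation of all test compounds plus 3 SD, cut at about 40% in these data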;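 also: peak over basal fluorescence ratio in a 140 s read after ATP addition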
# CHRM1 antagonist: human CHRM1 antagonism | CHO-K1 hM1, Fluo-8 calcium fluorescence, ACh EC80 antagonist | actives 1.3% (n = 360,000) | inhibition, % at 3 µM | P11229;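 active = percent inhibition above its own plate's cutoff, namely the mean of that plate's compound wells plus 3 SD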;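 also: peak over basal fluorescence ratio during 140 s after agonist addition; 0% = ACh EC80 plus DMSO and 100% = DMSO alone without agonist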
# M1 ag parental: counter-screen for M1 agonists: effect in parental CHO-K1 cells; Fluo-8 calcium fluorescence; scaled to maximal ATP response, vehicle zero; activation, % at 3 µM; actives 0.48% (n = 360,000); AID 602248; in the data active = activation above about 15%;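 also: untransfected CHO-K1 host cells lacking M1 receptor as counterscreen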
# CHRM1 agonist: agonists of human M1 muscarinic receptor; P11229; CHO-K1 hM1, Fluo-8 calcium fluorescence, agonist mode; 0% DMSO, 100% acetylcholine EC100; activation, % at 3 µM; actives 0.33% (n = 360,000);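 active = activation above the run's mean compound activation plus 3 SD, cut at about 16% in these data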;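 also: peak over basal fluorescence ratio within a 140 s kinetic read after compound addition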
# Numbers without * were called inactive. Shown are actives, neighbours in structure and some others; about 2.4% of the full set was active somewhere.
SMILES,CHO-K1 Ca antag,M1 PAM,M1 PAM parental,CHRM1 antagonist,M1 ag parental,CHRM1 agonist
CSC1=NC2(C[C@H]2c2ccccc2)C(=O)N1C (some centres not stated),-13,3,2,-5,0,-4
Cc1ccc(S(=O)(=O)ON=C2CCN(S(=O)(=O)c3ccccc3)CC2)cc1,-17,8,7,-7,0,0
S=C(NCc1cccs1)Nc1cc(Cl)cc(Cl)c1,16,-20,3,43*,14,2
Cn1ccnc1C1CCCCN1Cc1nc(-c2ccc3c(c2)OCO3)no1 (configuration not stated),7,-25,-7,59*,0,-8
Cc1[nH]nc(SCC(=O)NC(C)c2ccccc2)c1[N+](=O)[O-] (configuration not stated),25*,-1,-15,-7,1,-5
O=C(Nc1cccc(F)c1)c1ccccc1,36*,5,0,-9,-1,-3
Cc1cn([C@@H](CCCCNC(=O)OC(C)(C)C)C(=O)NCCCCCCCCCCC(=O)N2CCN(C(=O)OC(C)(C)C)CC2)nn1,4,-28,-5,44*,16*,-2
CCN(CC)CCOC(=O)C1(c2ccccc2)CCCC1,-7,-24,16,100*,3,-9
CCn1c(CN2CCN(C(c3ccccc3)c3ccccc3)CC2)nc2c1c(=O)n(C)c(=O)n2C,-10,9,5,-18,0,-9
CCOc1ccc(-c2csc3nc[nH]c(=O)c23)cc1,-10,4,10,-13,1,-1
CCOC(=O)C1(C)CCCN(C(=O)c2cccc(C#N)c2)C1 (configuration not stated),-4,6,0,-16,1,-1
Cc1ccsc1/C=N/NC(=O)c1nnn(-c2nonc2N)c1C(C)C,-14,1,15,-8,6,4
CCOc1ccc(S(=O)(=O)NCCC(=O)NCc2ccncc2)cc1,-1,3,2,-5,2,-1
Fc1ccc(N2CCN(Cc3cn[nH]c3-c3ccccc3)CC2)cc1,4,-7,-11,14,0,1
Cc1ccc(S(=O)(=O)c2cccc(S(=O)(=O)N3CCCC3)c2)cc1S(=O)(=O)N1CCCC1,6,-20,15,55*,6,-1
Cc1ccc(S(=O)(=O)NCCCNc2ccc([N+](=O)[O-])cc2)cc1,18,-13,-1,16,21*,-5
COc1cccc(/C=N\NS(=O)(=O)c2ccccc2)c1OC,-3,10,18,-18,2,2
CC(C)(C)[C@H]1C=C(C(N)=O)O[C@@H](OCCCCO)C1,-12,5,10,-16,0,-1
COc1ccc(NC(=O)C2(C)Cc3c(-c4cccc(C(N)=O)c4)ccnc3O2)cc1 (configuration not stated),-3,2,10,-4,0,-3
CCC1=NN2C(=N)/C(=C/c3cc(C)n(Cc4ccccc4)c3C)C(=O)N=C2S1,-5,-19,-13,-3,20*,20*
CC(C)N(C(=O)CSc1nc2ccccc2n1Cc1ccc(F)cc1)C(C)C,10,-18,1,32*,1,-3
O=C1COc2ccc(C(=O)CSc3nnc(Cc4ccccc4)o3)cc2N1,-3,1,8,-5,2,-1
CCN(C(=O)CSc1nnnn1-c1ccccc1)C1CCS(=O)(=O)C1 (configuration not stated),-12,6,14,-5,1,-4
CN1CCC(N2CCN(C3CN(C4CCCCC4)S(=O)(=O)C3)CC2)CC1 (configuration not stated),17,16,4,-10,0,-4
Cc1cc(OCc2cc(C(=O)N3CCC(Oc4cccnc4)CC3)no2)cc(C)c1Cl,26*,-9,-13,31*,13,-1
SMILES,CHO-K1 Ca antag,M1 PAM,M1 PAM parental,CHRM1 antagonist,M1 ag parental,CHRM1 agonist
Oc1ccc2ccccc2c1Br,24*,-10,-9,1,0,0
Clc1ccc(OCCN2CCCCC2)cc1Cl,-15,-17,12,29*,1,-12
COc1ccccc1CCN=C(N)NS(=O)(=O)c1ccc(C)cc1,6,4,9,-4,17*,-10
CCN(CC)S(=O)(=O)c1cccc(-c2nnc(SCCOc3ccc(Cl)cc3)o2)c1,-8,2,18,-20,0,-2
CC(=O)c1ccc(OCc2cc(C(=O)N3CCC(Oc4ccccc4C)CC3)no2)cc1,-12,-6,-15,0,2,-2
CCOC(=O)C1=C(COC(=O)c2ccc(Br)o2)NC(=O)NC1C (configuration not stated),-1,-5,0,-5,1,-2
CCCC1Oc2ccccc2C(=O)N(CC(=O)c2ccc3c(c2)OCCO3)C1=O (configuration not stated),-8,-3,0,4,4,-2
CCOC(=O)c1cc2sccc2n1CC(=O)Nc1ccc(OC)cc1OC,-1,-4,8,7,1,-5
COc1ccc(C(=O)CSc2nc3cccnc3n2C)cc1,28*,-6,-7,-8,1,3
COc1ccc(C2=NOC(Cn3nc(C(=O)NCc4ccco4)cc3-c3ccccc3)C2)cc1 (configuration not stated),-1,-21,-10,33*,7,0
Cc1ccc(O)c(C(=O)c2cc(C#N)c(=O)n(-c3nccs3)c2)c1,19,-6,-15,21,40*,22*
COc1ccc(C2/C=C\CN(C(=O)Nc3ccccc3)CC(=O)N2Cc2ccc(F)cc2)cc1 (configuration not stated),-5,8,5,-1,1,-2
COc1ccc(Cl)cc1Cn1c(C)c(C(=O)NCc2ccccc2C(F)(F)F)sc1=O,4,-11,-9,14,0,-8
CC1(OC(=O)C2CCCC2)C(=O)C=C2C=C(c3ccsc3)N(CC3CC3)C=C2C1=O (configuration not stated),7,-39,-11,67*,0,-13
CCc1ccccc1NC(=O)N1C2CCCC1CC(NC(=O)C(C)(C)C)C2 (configuration not stated),-7,-16,-7,48*,0,-6
O=C(COC(=O)c1nc(-c2ccccc2)n(-c2cccc(C(F)(F)F)c2)n1)NCc1cccs1,7,-21,-11,15,0,-10
COc1ccc(N(CC(=O)Nc2ccc(F)c(Cl)c2)S(=O)(=O)c2c(C)noc2C)cc1,26*,4,-6,0,0,-1
